For test [1], the target named is T1, cGMP-dependent protein kinase 1 (Homo sapiens) (UniProt Q13976).
T1 sequence (whole entry): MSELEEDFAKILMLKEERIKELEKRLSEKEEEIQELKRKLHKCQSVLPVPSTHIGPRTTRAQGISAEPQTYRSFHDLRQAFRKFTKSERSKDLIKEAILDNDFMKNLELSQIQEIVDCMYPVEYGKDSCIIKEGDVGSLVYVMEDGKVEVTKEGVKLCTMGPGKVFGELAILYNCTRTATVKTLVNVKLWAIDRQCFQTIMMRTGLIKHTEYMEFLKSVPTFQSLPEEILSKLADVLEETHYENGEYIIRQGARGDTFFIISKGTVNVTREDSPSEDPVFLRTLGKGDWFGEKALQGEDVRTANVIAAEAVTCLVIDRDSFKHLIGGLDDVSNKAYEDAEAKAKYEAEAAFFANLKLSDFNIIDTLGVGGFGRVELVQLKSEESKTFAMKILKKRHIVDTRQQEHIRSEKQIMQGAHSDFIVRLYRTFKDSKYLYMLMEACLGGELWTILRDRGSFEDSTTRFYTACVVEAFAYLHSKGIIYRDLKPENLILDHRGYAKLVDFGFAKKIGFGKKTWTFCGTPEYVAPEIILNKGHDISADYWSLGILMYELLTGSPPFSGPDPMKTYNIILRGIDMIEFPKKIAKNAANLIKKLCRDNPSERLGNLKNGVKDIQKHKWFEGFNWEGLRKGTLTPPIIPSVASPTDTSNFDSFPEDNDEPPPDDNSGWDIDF
The note with it: at 1 µM.

The target of test [2] is T1, cGMP-dependent protein kinase 1 (Homo sapiens). The following applies: at 10 µM.
Test [3] has the same target. The following applies: at 1 µM. The source holds these as a separate data set.
The target is the same in test [4]. The note with it: at 10 µM. The source holds these as a separate data set.
The target of test [5] is T2, MAP kinase-activated protein kinase 5 (Homo sapiens) (UniProt Q8IW41).
T2 sequence (whole entry): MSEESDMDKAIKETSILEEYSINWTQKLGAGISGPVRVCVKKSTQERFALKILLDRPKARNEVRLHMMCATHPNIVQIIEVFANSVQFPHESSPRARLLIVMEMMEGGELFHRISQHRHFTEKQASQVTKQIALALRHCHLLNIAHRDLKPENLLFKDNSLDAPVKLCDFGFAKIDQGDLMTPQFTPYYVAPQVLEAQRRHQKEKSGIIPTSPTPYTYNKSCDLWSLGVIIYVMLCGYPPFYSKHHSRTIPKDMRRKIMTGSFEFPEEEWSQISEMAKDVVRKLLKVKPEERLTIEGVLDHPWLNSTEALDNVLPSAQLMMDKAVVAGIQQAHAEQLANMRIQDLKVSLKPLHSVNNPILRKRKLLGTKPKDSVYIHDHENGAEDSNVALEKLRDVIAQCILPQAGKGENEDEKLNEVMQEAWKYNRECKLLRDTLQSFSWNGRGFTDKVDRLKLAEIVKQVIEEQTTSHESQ
The note with it: at 1 µM.

Test [6] has as its target T2, MAP kinase-activated protein kinase 5 (Homo sapiens). The note with it: at 10 µM.
Test [7] addresses Serine/threonine-protein kinase N2 (Homo sapiens) (UniProt Q16513). The following applies: at 1 µM.
The target is the same in test [8]. The note with it: at 10 µM.
In test [9] the target is Tyrosine-protein kinase FRK (Homo sapiens) (UniProt P42685). The note with it: at 1 µM.
For test [10] the target is unchanged. The following applies: at 10 µM.
Test [11] deals with T3, Phosphorylase b kinase gamma catalytic chain, liver/testis isoform (Homo sapiens) (UniProt P15735).
T3 sequence (whole entry): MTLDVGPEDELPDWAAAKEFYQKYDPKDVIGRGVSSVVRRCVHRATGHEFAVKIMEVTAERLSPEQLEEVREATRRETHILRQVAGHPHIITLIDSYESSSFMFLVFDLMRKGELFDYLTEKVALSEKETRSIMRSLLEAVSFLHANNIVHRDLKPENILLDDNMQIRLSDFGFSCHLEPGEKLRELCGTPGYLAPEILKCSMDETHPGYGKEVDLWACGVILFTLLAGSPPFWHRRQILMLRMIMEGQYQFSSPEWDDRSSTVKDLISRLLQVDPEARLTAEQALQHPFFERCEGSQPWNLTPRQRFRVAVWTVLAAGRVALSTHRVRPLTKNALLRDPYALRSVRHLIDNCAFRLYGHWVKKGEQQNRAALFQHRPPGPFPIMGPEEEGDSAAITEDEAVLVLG
The following applies: at 1 µM.

The target of test [12] is T3, Phosphorylase b kinase gamma catalytic chain, liver/testis isoform (Homo sapiens). The following applies: at 10 µM.
For test [13], the target named is Serine/threonine-protein kinase pim-1 (Homo sapiens) (UniProt P11309). The following applies: at 1 µM.
Test [14] has the same target. The following applies: at 10 µM.
Test [15] deals with Serine/threonine-protein kinase pim-2 (Homo sapiens) (UniProt Q9P1W9). The note with it: at 1 µM.
The target is the same in test [16]. The following applies: at 10 µM.
Test [17] has as its target Serine/threonine-protein kinase pim-3 (Homo sapiens) (UniProt Q86V86). The following applies: at 1 µM.
The target is the same in test [18]. The note with it: at 10 µM.
The target in test [19] is Serine/threonine-protein kinase PLK1 (Homo sapiens) (UniProt P53350). The note with it: at 1 µM.
The target is the same in test [20]. The note with it: at 10 µM.

Tyrosine-protein kinase FRK (Homo sapiens), sequence (P42685 whole entry): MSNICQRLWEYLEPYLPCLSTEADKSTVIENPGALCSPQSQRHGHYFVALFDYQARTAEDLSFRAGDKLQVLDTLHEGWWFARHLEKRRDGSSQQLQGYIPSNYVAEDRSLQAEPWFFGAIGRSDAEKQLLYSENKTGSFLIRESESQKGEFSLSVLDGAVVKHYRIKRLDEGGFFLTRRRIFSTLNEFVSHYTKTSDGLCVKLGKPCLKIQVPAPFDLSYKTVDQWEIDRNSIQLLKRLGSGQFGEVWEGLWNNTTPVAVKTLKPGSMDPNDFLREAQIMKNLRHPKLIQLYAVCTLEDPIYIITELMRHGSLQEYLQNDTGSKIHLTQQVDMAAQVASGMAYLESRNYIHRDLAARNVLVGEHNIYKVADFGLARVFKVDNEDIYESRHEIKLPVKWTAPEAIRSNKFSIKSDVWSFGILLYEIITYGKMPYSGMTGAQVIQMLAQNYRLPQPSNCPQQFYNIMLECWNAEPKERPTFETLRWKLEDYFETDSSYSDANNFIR
Serine/threonine-protein kinase pim-1 (Homo sapiens), sequence (P11309 whole entry, looked up): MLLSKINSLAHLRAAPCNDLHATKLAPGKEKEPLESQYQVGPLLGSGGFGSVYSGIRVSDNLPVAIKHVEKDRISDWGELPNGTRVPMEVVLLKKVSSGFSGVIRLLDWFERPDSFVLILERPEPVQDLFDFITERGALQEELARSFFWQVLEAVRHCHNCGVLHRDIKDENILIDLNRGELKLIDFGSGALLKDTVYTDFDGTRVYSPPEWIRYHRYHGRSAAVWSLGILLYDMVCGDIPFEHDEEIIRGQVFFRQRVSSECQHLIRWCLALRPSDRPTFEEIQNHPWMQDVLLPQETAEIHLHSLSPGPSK
Serine/threonine-protein kinase PLK1 (Homo sapiens), sequence (P53350 whole entry): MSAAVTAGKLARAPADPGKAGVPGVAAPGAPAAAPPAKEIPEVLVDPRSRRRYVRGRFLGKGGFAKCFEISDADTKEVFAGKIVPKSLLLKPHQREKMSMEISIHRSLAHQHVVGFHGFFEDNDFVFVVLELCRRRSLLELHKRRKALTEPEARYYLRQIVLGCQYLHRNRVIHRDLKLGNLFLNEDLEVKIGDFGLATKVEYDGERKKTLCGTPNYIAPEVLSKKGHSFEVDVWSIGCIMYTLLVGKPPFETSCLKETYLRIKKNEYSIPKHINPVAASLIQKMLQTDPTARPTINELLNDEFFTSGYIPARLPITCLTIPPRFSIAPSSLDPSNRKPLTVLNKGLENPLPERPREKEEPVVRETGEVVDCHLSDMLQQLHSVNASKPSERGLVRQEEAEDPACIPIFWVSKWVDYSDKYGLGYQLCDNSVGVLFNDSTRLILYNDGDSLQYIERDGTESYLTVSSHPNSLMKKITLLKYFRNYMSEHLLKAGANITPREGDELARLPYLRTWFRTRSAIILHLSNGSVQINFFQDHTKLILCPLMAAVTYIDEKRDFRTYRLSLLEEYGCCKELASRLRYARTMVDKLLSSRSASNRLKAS
Serine/threonine-protein kinase N2 (Homo sapiens), sequence (Q16513 whole entry, looked up): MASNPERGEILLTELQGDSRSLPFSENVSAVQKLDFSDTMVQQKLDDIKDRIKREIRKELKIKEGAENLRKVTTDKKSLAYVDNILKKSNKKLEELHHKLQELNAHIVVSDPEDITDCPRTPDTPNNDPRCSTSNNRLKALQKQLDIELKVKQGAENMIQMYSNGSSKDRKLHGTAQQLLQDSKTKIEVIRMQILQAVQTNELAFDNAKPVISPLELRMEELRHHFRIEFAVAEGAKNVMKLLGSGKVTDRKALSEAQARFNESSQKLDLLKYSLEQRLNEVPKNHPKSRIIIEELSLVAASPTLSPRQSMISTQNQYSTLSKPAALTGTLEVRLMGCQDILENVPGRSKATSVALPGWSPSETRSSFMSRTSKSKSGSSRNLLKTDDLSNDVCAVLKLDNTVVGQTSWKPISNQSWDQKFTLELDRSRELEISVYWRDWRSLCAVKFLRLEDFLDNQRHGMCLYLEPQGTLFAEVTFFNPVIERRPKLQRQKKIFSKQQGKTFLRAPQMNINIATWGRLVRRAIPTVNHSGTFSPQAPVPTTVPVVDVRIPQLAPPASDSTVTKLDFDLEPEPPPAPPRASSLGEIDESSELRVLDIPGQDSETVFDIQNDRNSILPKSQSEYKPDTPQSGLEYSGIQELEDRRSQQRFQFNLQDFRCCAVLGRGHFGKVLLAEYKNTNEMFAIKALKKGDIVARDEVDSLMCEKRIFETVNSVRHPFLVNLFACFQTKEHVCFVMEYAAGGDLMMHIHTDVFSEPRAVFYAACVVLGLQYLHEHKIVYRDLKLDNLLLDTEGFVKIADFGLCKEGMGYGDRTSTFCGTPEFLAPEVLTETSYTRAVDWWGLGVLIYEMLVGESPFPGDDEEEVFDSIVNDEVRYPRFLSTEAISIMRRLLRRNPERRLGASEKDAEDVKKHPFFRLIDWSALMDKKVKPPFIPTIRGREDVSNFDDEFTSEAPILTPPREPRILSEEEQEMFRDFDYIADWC
Serine/threonine-protein kinase pim-2 (Homo sapiens), sequence (Q9P1W9 whole entry, looked up): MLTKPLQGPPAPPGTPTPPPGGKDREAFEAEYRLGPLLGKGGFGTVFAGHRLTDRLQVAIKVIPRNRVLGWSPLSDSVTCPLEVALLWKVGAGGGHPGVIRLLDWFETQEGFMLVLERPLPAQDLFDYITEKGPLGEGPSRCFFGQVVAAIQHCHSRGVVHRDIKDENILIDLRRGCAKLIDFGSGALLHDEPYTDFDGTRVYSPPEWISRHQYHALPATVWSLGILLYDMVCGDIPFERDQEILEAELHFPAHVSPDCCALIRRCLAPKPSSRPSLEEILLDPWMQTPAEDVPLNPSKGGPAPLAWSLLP

On to `Nc1ccc2ncnc(NCCc3ccc(Oc4ccccc4)cc3)c2c1`, for which the residual activity came to 108% in test [1]; 109% in test [2]; 86% in [3]; 75% in test [4]; 89% in test [5]; 90% in [6]. Also, the residual activity in test [7] came out at 98%; in test [8], 78%; in test [9], 93%; in test [10], 109%; in test [11], 88%; in [12] it was 75%. For the same compound, the residual activity stood at 100% in [13]; 93% in test [14]; 93% in test [15]; 136% in test [16]; 90% in test [17]; 89% in [18]. Moreover, the residual activity came out at 90% in test [19] and 85% in [20].

`CC(C)n1cnc2/c(=N/c3cccc(Cl)c3)nc(NCCO)[nH]c21`: the residual activity came to 92% in test [1]; 106% in [2]; 94% in test [3]; 72% in test [4]; 105% in [5]; 88% in [6]. Besides, the residual activity in [7] was determined as 86%; in test [8] it was 62%; in test [9], 75%; in [10], 29%; in [11] it was 52%; in test [12] it was 33%. Further, the residual activity stood at 115% in test [13]; 66% in [14]; 137% in test [15]; 93% in test [16]; 84% in test [17]; 71% in [18]. For the same compound, the residual activity in [19] was found to be 30%; in test [20] it was 6%.

In the case of `O=c1c2ccccc2[nH]c(=S)n1CCN1CCC(=C(c2ccc(F)cc2)c2ccc(F)cc2)CC1`, the residual activity turned out to be 107% in test [1]; 103% in test [2]; 86% in [3]; 87% in test [4]; 94% in test [5]; 74% in [6]. Moreover, the residual activity in test [7] stood at 114%; in test [8] it was 109%; in [9] it was 101%; in test [10], 89%; in [11], 103%; in test [12], 105%. Besides, the residual activity in test [13] was determined as 89%; in test [14] it was 105%; in test [15], 75%; in test [16] it was 133%; in test [17], 98%; in test [18] it was 99%. The residual activity in test [19] is 104%; in [20], 68%.

As to `O=c1cc(-c2cccc3c2Sc2ccccc2S3)oc(N2CCOCC2)c1`, the residual activity turned out to be 102% in test [1]; 105% in test [2]; 81% in test [3]; 80% in [4]; 99% in [5]; 40% in test [6]. The residual activity is 112% in [7]; 97% in test [8]; 94% in [9]; 92% in test [10]; 96% in test [11]; 100% in [12]. The residual activity is 93% in [13]; 30% in [14]; 68% in test [15]; 29% in test [16]; 102% in test [17]; 85% in test [18]. The residual activity in test [19] was determined as 95%; in test [20], 99%.

As for `C[C@@H](N)[C@H]1CC[C@H](C(=O)Nc2ccncc2)CC1`, the residual activity is 77% in [1]; 31% in test [2]; 73% in [3]; 30% in test [4]; 112% in test [5]; 102% in test [6]. Moreover, the residual activity in [7] turned out to be 16%; in test [8], 4%; in test [9], 98%; in test [10], 97%; in test [11], 101%; in [12], 93%. In addition, the residual activity in [13] is 126%; in test [14], 115%; in test [15] it was 118%; in test [16], 121%; in test [17], 98%; in test [18] it was 99%. For the same compound, the results for the residual activity in test [19] and in test [20] were 107% and 105%, respectively.

For the compound `Oc1c2ccccc2c2c3c(cccc13)N=N2`, the residual activity in [1] turned out to be 79%; in [2], 79%; in test [3], 90%; in test [4], 60%; in test [5], 59%; in [6], 14%. Further, the residual activity in [7] amounted to 74%; in test [8], 32%; in test [9], 91%; in test [10] it was 58%; in [11] it was 77%; in [12], 15%. For the same compound, the residual activity in test [13] is 68%; in [14] it was 18%; in test [15], 58%; in [16], 21%; in [17], 75%; in [18], 59%. Further, the figures for the residual activity in [19] and in test [20] were 69% and 64%, respectively.

The record behind these values is ChEMBL document CHEMBL2218924, “A broad activity screen in support of a chemogenomic map for kinase signalling research and drug discovery” (Biochem J, 2013).
